HSF1 inhib = HSF1 inhibitors in luciferase reporter cells, primary screen, cell-based, NIH3T3, luminescence; NIH3T3-HGL HSE-luciferase, MG132-induced, luminescence 8 h; hits give low values; activity change, negative = inhibition, % at 7.5 µM (by protocol); 300,000 compounds, 0.77% hits; AID 2098, 2009;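 active = more than half of replicate wells show activity change below -50%, luminescence cut by over half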;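 note: luciferase reports HSF-1 transcriptional activity via heat shock element; 0% = median of DMSO wells and -100% = zero luminescence signal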
LGR2 inh = inhibitors of bursicon-induced LGR2 CRE-luciferase signal, primary screen, cell-based, HEK293, CRE-luciferase reporter, bursicon stimulation; Drosophila bursicon receptor LGR2 (rickets); bursicon-stimulated, 4 h; inhibition, % at 9.99 µM; 380,000 compounds, 0.35% hits; AID 720647, 2013;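 active = drop in luminescence signal, shown as inhibition above about 50% in the replicate tests, limit read from the data, passing the limit was not always enough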;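 note: agonist challenge used bursicon conditioned medium at about half maximal strength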
HSF-1 act = HSF-1 activators, primary screen, NIH3T3-HGL cells, MG132 stress, luminescence, single point; NIH3T3-HGL HSF-1 luciferase reporter, 8 h; 100% = twice DMSO control signal; activation, % at 9 µM; 300,000 compounds, 1.7% hits; AID 504408, 2011;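 active = mean replicate activation of at least 50% with a set share of replicates each reaching 50%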;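 note: 0% = median of the neutral control wells and 100% = twice that signal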
TWEAK-Fn14 inh = inhibitors of TWEAK-Fn14 signaling, primary screen, luciferase reporter cells, uHTS. TWEAK-stimulated Fn14 reporter cells, luciferase luminescence, 8 h. inhibition, % at 10 µM. 360,000 compounds, 2% hits; in the data active = inhibition above about 50%
LMP1 NFkB inh = EBV LMP1-driven NF-kappaB luciferase reporter inhibitors, primary screen, cell-based, luminescence, single point. LMP1-induced NF-kappaB luciferase reporter cells. inhibition, % at 12.5 µM. 350,000 compounds, 0.69% hits. AID 504558, 2011; in the data active = inhibition above about 41%;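 note: 0% = neutral control wells and 100% = reference inhibitor control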
TROY signal inh = inhibitors of TROY-driven NF-kB signaling, primary screen, Q293 LMP1-TROYcd cells, NF-kB luciferase, uHTS. Q293 LMP1-TROYcd NF-kB luciferase reporter, 4 h. inhibition, % at 10 µM. 360,000 compounds, 0.98% hits. AID 1347056, 2019;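 active = compounds whose plate-normalised and pattern-corrected inhibition of the luciferase reporter signal at the single screening dose is 50% or more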
* marks the source's active call; other numbers are inactive results. Hits are enriched below; roughly 3.6% of the tested compounds scored in any of these assays.

What do the screens show for `Cc1cc(Cl)ccc1OC(C)C(=O)Nc1ccc(C(=O)Nc2ccccc2C(=O)O)cc1` (stereo unspecified)?
HSF1 inhib: -10; LGR2 inh: 13; HSF-1 act: 9; TWEAK-Fn14 inh: 37; LMP1 NFkB inh: 10; TROY signal inh: 57*

What do the screens show for `CCNC(=O)[C@@H]1[C@@H](CO)[C@@H]2Cn3c(ccc(-c4ccncc4)c3=O)[C@@H]2N1Cc1ccc2c(c1)OCO2`?
LGR2 inh: 3

Results for Cc1cccc(N2CCN(C(=O)C3CCN(c4ncnc5c4nc4n5CCCCC4)CC3)CC2)c1C ?
HSF1 inhib: 0; LGR2 inh: inconclusive; HSF-1 act: 4; TWEAK-Fn14 inh: 80*; LMP1 NFkB inh: 11; TROY signal inh: 65*

How did Cc1sc(NC(=O)CCCC(=O)O)c(C(N)=O)c1-c1ccccc1 do in these assays?
HSF1 inhib: -30; LGR2 inh: 27; HSF-1 act: -33; TWEAK-Fn14 inh: 53*; LMP1 NFkB inh: 11; TROY signal inh: -4

Results for O=C(COc1ccccc1C(=O)c1cnn(-c2ccccc2)c1)Nc1ccc2ccccc2c1 ?
HSF1 inhib: 16; LGR2 inh: -93; HSF-1 act: 29; TWEAK-Fn14 inh: 5; LMP1 NFkB inh: -20; TROY signal inh: -54

What do the screens show for `CCOc1ccc(NC(=O)CN(C)C(=O)c2ccncc2)cc1OCC`?
HSF1 inhib: -6; LGR2 inh: 4; HSF-1 act: 4; TWEAK-Fn14 inh: 68*; LMP1 NFkB inh: 7; TROY signal inh: 5

How did Cc1c(CCC(=O)N2CCC[C@H]2C(=O)O)c(=O)oc2cc3oc4c(c3cc12)CCCC4 do in these assays?
HSF1 inhib: -36; HSF-1 act: -40; TWEAK-Fn14 inh: 76*; LMP1 NFkB inh: -2; TROY signal inh: -1

Results for N#C/C(=C\c1ccc(Cl)cc1Cl)c1n[nH]c(Cn2cncn2)n1 ?
HSF1 inhib: -4; HSF-1 act: -9; TWEAK-Fn14 inh: 65*; LMP1 NFkB inh: 0

What do the screens show for `COc1cc(C(C)=O)ccc1OCC(O)Cn1nc(C)c(Br)c1C` (stereo unspecified)?
HSF1 inhib: 8; LGR2 inh: -13; HSF-1 act: 9; TWEAK-Fn14 inh: -1; LMP1 NFkB inh: 62*; TROY signal inh: -26

What do the screens show for `c1ccc2c(c1)CC1(CCCCC1)n1nnnc1-2`?
HSF1 inhib: -59*; LGR2 inh: -3; HSF-1 act: -66; TWEAK-Fn14 inh: -11; LMP1 NFkB inh: -10; TROY signal inh: 0

How did O=C(O)c1cc(-c2ccc(-c3c(-c4ccc5c(c4)OCO5)noc3-c3ccsc3)cc2)nc2ccccc12 do in these assays?
HSF1 inhib: 13; LGR2 inh: -78; HSF-1 act: 24; TWEAK-Fn14 inh: 57*; LMP1 NFkB inh: -4; TROY signal inh: 39

How did COC(=O)c1cc2c(ccn2-c2ccc(F)cc2)n1Cc1ccc(OC)cc1 do in these assays?
HSF1 inhib: 19; LGR2 inh: -6; HSF-1 act: 48; TWEAK-Fn14 inh: -1; LMP1 NFkB inh: -17; TROY signal inh: -22

What do the screens show for `O=C(CSc1nc2ccccc2c(=O)n1CCCN1CCOCC1)Nc1ccc(Br)cc1`?
LGR2 inh: -21; TWEAK-Fn14 inh: -16; LMP1 NFkB inh: 49*; TROY signal inh: -12

Results for COc1ccccc1C(NC(C)=O)c1cc(Cl)c2cccnc2c1O (stereo unspecified) ?
HSF1 inhib: -46; LGR2 inh: 12; HSF-1 act: -46; TWEAK-Fn14 inh: -3; LMP1 NFkB inh: 31; TROY signal inh: -8

What do the screens show for `CCn1c2ccccc2c2cc(NC(=O)c3ccccc3-c3ccccc3C(=O)O)ccc21`?
HSF1 inhib: 2; LGR2 inh: -4; HSF-1 act: 15; TWEAK-Fn14 inh: -6; LMP1 NFkB inh: 52*; TROY signal inh: 0

What do the screens show for `CC(=O)Cn1nnc(-c2ccc(C(F)(F)F)cc2)n1`?
HSF1 inhib: 7; LGR2 inh: -16; HSF-1 act: 12; TWEAK-Fn14 inh: -14; LMP1 NFkB inh: -3; TROY signal inh: -43

What do the screens show for `Cc1cccc(NC(=S)N=Nc2c(O)n(CN3CCOCC3)c3ccccc23)c1C`?
HSF1 inhib: -13; LGR2 inh: 17; HSF-1 act: -8; TWEAK-Fn14 inh: 50*; LMP1 NFkB inh: 31; TROY signal inh: -10

What do the screens show for `Cc1ccc(NC(=O)N2CCCc3ccccc32)cc1C`?
HSF1 inhib: -10; LGR2 inh: -20; HSF-1 act: -33; TWEAK-Fn14 inh: 26; LMP1 NFkB inh: -16; TROY signal inh: 65*

How did Oc1ccccc1N=Nc1nc(-c2ccccc2)c(-c2ccccc2)[nH]1 do in these assays?
HSF1 inhib: 54; LGR2 inh: 42; HSF-1 act: 71*; TWEAK-Fn14 inh: 33; LMP1 NFkB inh: 84*; TROY signal inh: 21

Results for COc1ccc(CN(C(=O)c2nsc(Cl)c2Cl)C(C(=O)NC2CCCC2)c2ccc(C)cc2)cc1 (stereo unspecified) ?
HSF1 inhib: 0; LGR2 inh: 3; HSF-1 act: 17; TWEAK-Fn14 inh: 13; LMP1 NFkB inh: 54*; TROY signal inh: 2

What do the screens show for `N#C[C@H]1[C@@H](c2ccccc2-c2ccc(F)cc2)[C@@H](CO)N1C(=O)Cc1ccccc1`?
LGR2 inh: 14

What do the screens show for `Cc1ccc(S(=O)(=O)NCC[C@H]2CC[C@@H](NC(=O)c3cccc(F)c3)[C@H](CO)O2)cc1`?
LGR2 inh: 1

How did CCn1c(SCC(=O)Nc2ccc(N(C)C)cc2)nnc1-c1cccc(C)c1 do in these assays?
HSF1 inhib: -76*; LGR2 inh: 6; HSF-1 act: -80; TWEAK-Fn14 inh: -15; LMP1 NFkB inh: -7; TROY signal inh: -2

Results for S=C(c1ccc(-c2cccc(Cl)c2)o1)N1CCCCC1 ?
HSF1 inhib: 38; LGR2 inh: -78; HSF-1 act: 73*; TWEAK-Fn14 inh: 4; LMP1 NFkB inh: -48; TROY signal inh: -38

Results for COc1cccc(-c2ccc3ncnc(NCc4cccnc4)c3c2)c1 ?
LGR2 inh: 12; TWEAK-Fn14 inh: 74*; LMP1 NFkB inh: 19; TROY signal inh: 45

Bioassay records as filed in PubChem BioAssay.
